Screens from PubChem.
A selection: hits, their analogues and other compounds. The true share with any hit is near 3.2%.
Ecoli rRNA inh: inhibits bacterial ribosomal RNA function over humanized ribosomes; E. coli WT GFP vs humanized-ribosome RFP mutants, fluorescence, 24 h; stronger effect = lower value; DMSO median 0, no signal -100; GFP signal change (wild-type ribosome), % (concentration not given with the values); 350,000 tested, 1.6% active;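 active = significant combined selectivity score with lowered wild-type GFP, culture density cut under 30%, mutant RFP and density less affected; inactive = any of these conditions unmet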
CaV13 ICDI inh: Primary screen for inhibitors of IQ motif and Ca2+-dependent inactivation inhibitor domain binding in CACNA1D, Förster resonance energy transfer in living cells, … | AID 743397 | 340,000 tested, 0.098% active | inhibition, % at 12.3 µM | HEK cells, CFP/YFP FRET ICDI-IQ, plate reader, 10 min; percent FRET-ratio fall versus neutral wells;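 active = mean replicate inhibition of at least 30% and at least 1% of replicates passing that level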;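 also: 0% = median of the neutral control wells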
INS-1E GSIS act: GLuc luminescence reporter in INS-1E cells, primary screen for activators of glucose-dependent secretion of insulin; INS-1E GLuc reporter insulin secretion, 2-3 h; activation, % at 16.6 µM; 370,000 tested, 0.61% active;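 active = lowest replicate activation of at least 40%, so every replicate reaches that level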;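 also: 0% = median of neutral control wells and 100% = median of IBMX positive control wells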
DENV2 CPE rescue: DENV2-induced cell death inhibition; 350,000 tested, 1.7% active; CPE inhibition, % at 9.99 µM; DENV2-infected cells, cytopathic effect rescue, plate reader; in the data active = CPE inhibition above about 20%, passing the limit was not always enough; tested in BHK-21 cells;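 also: 0% = median of neutral control wells and 100% = median of positive control wells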
ERAP1 inh: inhibitors of human ERAP1 aminopeptidase | inhibition, % at 10.7 µM | 340,000 tested, 0.15% active | recombinant ERAP1, Leu-AMC fluorescence, 60 min | Q9NZ08;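 active = mean replicate inhibition of at least 30%, or all replicates individually reaching that 30% level; inactive = mean below 30% and not every replicate reaching it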;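 also: 0% = neutral control wells and 100% = L-leucinethiol positive control wells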
PGC1a acetyl inh: PGC1a acetylation modulation, inhibitor mode | 350,000 tested, 0.17% active | inhibition, % at 15.6 µM | U2OS PGC1a acetylation, AlphaScreen anti-acetyl-lysine; with virally co-expressed GCN5 acetyltransferase;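 active = every replicate shows inhibition of at least 40%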;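 also: 0% = neutral control wells and 100% = positive control wells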
* = called active by the depositor; ? = inconclusive; nt = no result given; ! = a repeat was not active.

SMILES	Ecoli rRNA inh	CaV13 ICDI inh	INS-1E GSIS act	DENV2 CPE rescue	ERAP1 inh	PGC1a acetyl inh
C[C@@H]1CN([C@@H](C)CO)C(=O)c2cccc(NC(=O)C3CC3)c2O[C@H]1CN(C)Cc1ccc(Cl)c(Cl)c1	-3	nt	-17	13	1	-1
Cn1c(C(=O)Nc2ccc3c(c2)OCCO3)cc2sccc21	-32*	-6	2	-1	-1	-22
CCOC(=O)Nc1ccc([N+](=O)[O-])cc1C	10	-5	2	nt	-2	2
COc1ccc(NC(=O)N(C)C[C@@H]2Oc3ncc(C#CCC(C)C)cc3C(=O)N([C@H](C)CO)C[C@H]2C)cc1	-1	nt	-16	?	0	-7
COc1ccccc1N1CCN(Cc2cnc3ccc(Cl)cn23)CC1	3	-4	5	32*	-1	-1
CCC(=O)Nc1ccc2c(c1)OC[C@H](C)N(C(=O)Cc1cccnc1)C[C@H](C)[C@@H](OC)CN(C)C2=O	4	nt	16	nt	nt	nt
C[C@H]1CN([C@@H](C)CO)C(=O)Cc2cc(NC(=O)CCC(F)(F)F)ccc2O[C@@H]1CN(C)Cc1ccc(C(=O)Nc2ccccc2N)cc1	-3	nt	12	7	0	-1
COc1ccc(NC(=O)Nc2ccc3c(c2)C(=O)N([C@H](C)CO)C[C@@H](C)[C@H](CN(C)C(=O)Cc2ccccc2)OCCCC[C@@H](C)O3)cc1	1	nt	-15	30*	2	7
CC(=O)C1CCC2C3CC=C4CC(SC(=N)N)CCC4(C)C3CCC12C (stereo not drawn)	-63	-6	284*	-7	5	nt
COCC(=O)Nc1ccc2c(c1)C(=O)N(C)C[C@H](OC)[C@H](C)CN(C(=O)Cc1ccccn1)[C@@H](C)CO2	0	nt	7	-2	0	3
CCOC(=O)CN(C(=O)CSc1nnc(COc2ccc(OC)cc2)n1CC)c1ccccc1	-27*	1	-23	nt	1	-9
O=C1ON=C(c2ccc(Cl)c([N+](=O)[O-])c2)/C1=C/c1cccc([N+](=O)[O-])c1O	9	-2	1	0	99*	nt
CCOC(=O)N1CCC(N2C(=O)c3ccccc3C2Nc2cc(OC)c(OC)c(OC)c2)CC1 (stereo not drawn)	1	?	-8	-1	5	-20
CSc1nsc(SCc2ccc(Cl)cc2)n1	-43*	-8	5	6	0	7
C[C@H](CO)N1C[C@H](C)[C@@H](CN(C)S(=O)(=O)c2cccc(F)c2)OCc2cn(nn2)CCCC1=O	2	-2	35	55*!	-1	-3
Cc1ccc(S(=O)(=O)Nc2cccc(C(=O)NCCCn3ccnc3)c2)cc1F	0	-5	-4	54*	-2	nt
O=C1NC(c2ccccc2)=CC(c2ccccc2O)N1 (stereo not drawn)	2	-5	nt	145*	-1	nt
C[C@@H]1CN([C@@H](C)CO)C(=O)c2cc(C#CC(C)(C)O)cnc2O[C@H]1CN(C)Cc1cncnc1	0	nt	0	64*	-3	-6
O=C(NC1CCC1)[C@H]1[C@H](CO)[C@H]2Cn3c(ccc(C4=CCCCC4)c3=O)[C@H]2N1C(=O)C1CCOCC1	1	nt	-2	65*	-2	nt
C[C@@H]1CN([C@H](C)CO)C(=O)Cc2cc(NC(=O)CCC(F)(F)F)ccc2O[C@@H]1CN(C)Cc1ccc(C(=O)Nc2ccccc2N)cc1	-2	nt	15	38*	0	-1
C[C@H](CCC(=O)O)[C@H]1CC[C@H]2[C@@H]3CC[C@@H]4C[C@H](O)CC[C@]4(C)[C@H]3C[C@H](O)[C@]12C	-14	-5	nt	30*!	12	9
CSc1nsc(SC)c1NC(=O)Nc1ccccc1C	25	-5	3	nt	2	103*
C[C@@H]1CN([C@H](C)CO)C(=O)c2cccc(NS(=O)(=O)c3ccccc3)c2O[C@H]1CN(C)Cc1ccc(-c2ccccc2)cc1	1	nt	-9	-2	-5	-6
CO[C@@H]1CN(C)C(=O)c2ccc(NC(=O)c3cccc(F)c3)cc2OC[C@@H](C)N(C(C)=O)C[C@@H]1C	-2	nt	6	-7	1	-9
O=C1[C@H](Oc2ccccc2)[C@@H](c2ccncc2)N1c1ccncc1	20	-6	6	-6	1	11
SMILES	Ecoli rRNA inh	CaV13 ICDI inh	INS-1E GSIS act	DENV2 CPE rescue	ERAP1 inh	PGC1a acetyl inh
CN(C)C(=O)c1ccc(-c2ccc3c(c2)[C@@H]2[C@@H](CCN2C(=O)C2CCCCC2)[C@H](CO)N3C)cc1	-7	nt	-23	7	3	-16
COc1ccc2cc(-c3cc(C(=O)OCC(=O)NC4CCS(=O)(=O)C4)c4ccccc4n3)ccc2c1 (stereo not drawn)	nt	-23	91*	nt	nt	nt
O=C(N[C@H]1CC[C@@H](CCNS(=O)(=O)c2ccccc2)O[C@@H]1CO)c1cccc(F)c1	1	nt	-14	12	1	11
CCCCCCc1cc2cc(S(=O)(=O)c3ccc(F)cc3)c(=O)oc2cc1O	-2	53*	-8	-2	1	nt
ClCC1CSC(=NC23CC4CC(CC(C4)C2)C3)O1 (stereo not drawn)	-15	-2	-23	4	0	0
COc1ccc(C2CC(c3ccccc3)=NN2S(=O)(=O)c2ccccc2)c(OC)c1 (stereo not drawn)	5	-14	1	22*	1	nt
CCCCn1nc(C(=O)Nc2ccc3c(c2)OCO3)c2ccccc2c1=O	-5	1	-8	36*	-5	14
C[C@@H]1CN([C@H](C)CO)C(=O)c2cc(NS(=O)(=O)c3cccs3)ccc2O[C@@H]1CN(C)S(=O)(=O)c1ccc(Cl)cc1	-4	nt	-3	-11	0	-3
Cc1ccc(S(=O)(=O)/N=S(/c2ccccc2)C(C)C)cc1 (stereo not drawn)	6	1	-1	13	46*	2
COc1ccc(C(=O)Nc2ccc(C)cc2C(=O)c2ccccc2)cc1	-19*	-5	-8	-2	-7	nt
O=C(N/N=C/c1c[nH]c2ccccc12)c1cccs1	-11	-5	-12	46*	3	12
C[C@H](CO)N1C[C@H](C)[C@@H](CN(C)Cc2ccc(C(=O)Nc3ccccc3N)cc2)Oc2ccc(NS(=O)(=O)c3ccccc3)cc2C1=O	2	nt	15	-5	0	-1
Cn1cnc(S(=O)(=O)N2CCCC(c3cc(C(=O)Nc4ccc(F)c(Cl)c4)no3)C2)c1 (stereo not drawn)	-25*	-11	-22	16	-3	-4
Cc1cc(C(=O)COC(=O)CC(NC(N)=O)c2ccc(Cl)cc2)c(C)n1C (stereo not drawn)	0	-2	-7	3	0	-2
CO[C@@H]1CN(C)C(=O)c2ccc(NC(=O)C3CCCC3)cc2OC[C@H](C)N(C)C[C@@H]1C	-1	nt	13	-3	-1	nt
O=C(NC1CCC1)[C@@H]1[C@@H](CO)[C@@H]2Cn3c(ccc(C4=CCCCC4)c3=O)[C@H]1N2CC1CC1	7	nt	6	12	5	-4
C[C@@H]1CN([C@@H](C)CO)C(=O)c2c(c3ccccc3n2C)-c2ccccc2CO[C@@H]1CN(C)Cc1cccc2c1OCCCO2	0	nt	-19	0	-1	-19
